From PubChem BioAssay AID1159580 (chemical genetic matrix, 2015)
Where “and” joins values, the source holds several entries; their conditions need not be identical. Equal values may be shown once. Hit rate of the full screen: of about 5,500 compounds, about 2,000 (36%) were called active. About 18% were inconclusive and are not listed. Some of the results follow. A number with no mark means an inactive call. Rule as the data show it: active = normalized growth mostly below about 0.91 (no sharp cut-off); inconclusive = no clear call, values can overlap the other calls; inactive = mostly above about 0.92.

Test: chemical genetic growth profiling, strain panel (AID 1159580);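 also: tested at 20 µM; growth read once vehicle control cultures reached saturation at 30 °C; 1 = growth at the plate median or of vehicle wells; lower values mean less growth of the strain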
Details: S. cerevisiae deletion strains, growth OD

## CC(C)=CCOc1cc2oc(=O)ccc2cc1O
Locus YAL021C, strain ccr4, hits give low values
  normalized growth: 0.977
Locus YAL026C, strain drs2, hits give low values
  normalized growth: 0.919
Locus YAL030W, strain snc1, hits give low values
  normalized growth: 0.978
Locus YBL061C, strain skt5, hits give low values
  normalized growth: 0.94
Locus YBR009C, strain hhf1, hits give low values
  normalized growth: 0.937
Locus YBR021W, strain FUR4, hits give low values
  normalized growth: 0.876
Locus YBR023C, strain chs3, hits give low values
  normalized growth: 0.929
Locus YBR171W, strain sec66, hits give low values
  normalized growth: 0.915
Locus YBR229C, strain ROT2, hits give low values
  normalized growth: 0.967
Locus YBR231C, strain swc5, hits give low values
  normalized growth: 0.93
Locus YBR279W, strain paf1, hits give low values
  normalized growth: 0.962
Locus YCL011C, strain gbp2, hits give low values
  normalized growth: 0.911
Locus YCL016C, strain dcc1, hits give low values
  normalized growth: 0.965
Locus YCL029C, strain bik1, hits give low values
  normalized growth: 0.961
Locus YCL061C, strain MRC1, hits give low values
  normalized growth: 0.94
Locus YCL069W, strain vba3, hits give low values
  normalized growth: 0.94
Locus YCR088W, strain abp1, hits give low values
  normalized growth: 0.957
Locus YDL005C, strain med2, hits give low values
  normalized growth: 0.956
Locus YDL035C, strain GPR1, hits give low values
  normalized growth: 0.894
Locus YDL040C, strain nat1, hits give low values
  normalized growth: 0.951
Locus YDL074C, strain BRE1, hits give low values
  normalized growth: 0.808
Locus YDL101C, strain DUN1, hits give low values
  normalized growth: 0.935
Locus YDL185W, strain tfp1, hits give low values
  normalized growth: 0.965
Locus YDL192W, strain arf1, hits give low values
  normalized growth: 0.879 (active)
Locus YDR001C, strain nth1, hits give low values
  normalized growth: 0.965
Locus YDR069C, strain doa4, hits give low values
  normalized growth: 0.944
Locus YDR101C, strain arx1, hits give low values
  normalized growth: 0.919
Locus YDR137W, strain rgp1, hits give low values
  normalized growth: 0.881
Locus YDR159W, strain sac3, hits give low values
  normalized growth: 0.881
Locus YDR162C, strain NBP2, hits give low values
  normalized growth: 0.876
Locus YDR195W, strain ref2
  normalized growth: 1.02
Locus YDR297W, strain sur2, hits give low values
  normalized growth: 0.969
Locus YDR318W, strain mcm21, hits give low values
  normalized growth: 0.902 (active)
Locus YDR334W, strain swr1, hits give low values
  normalized growth: 0.927
Locus YDR335W, strain msn5, hits give low values
  normalized growth: 0.968
Locus YDR388W, hits give low values
  normalized growth: 0.96
Locus YDR392W, strain spt3, hits give low values
  normalized growth: 0.706 (active)
Locus YDR502C, strain sam2, hits give low values
  normalized growth: 0.909 (active)
Locus YEL003W, strain gim4, hits give low values
  normalized growth: 0.935
Locus YEL037C, strain rad23, hits give low values
  normalized growth: 0.941
Locus YEL061C, strain CIN8 (second series), hits give low values
  normalized growth: 0.938
Locus YEL061C, strain CIN8, hits give low values
  normalized growth: 0.957
Locus YER015W, strain faa2, hits give low values
  normalized growth: 0.937
Locus YER016W, strain bim1, hits give low values
  normalized growth: 0.962
Locus YER110C, hits give low values
  normalized growth: 0.971
Locus YER111C, strain swi4, hits give low values
  normalized growth: 0.95
Locus YER155C, strain BEM2 (second series), hits give low values
  normalized growth: 0.685 (active)
Locus YER155C, strain BEM2, hits give low values
  normalized growth: 0.962
Locus YER167W, strain BCK2, hits give low values
  normalized growth: 0.881 (active)
Locus YFR010W, strain ubp6, hits give low values
  normalized growth: 0.942
Locus YGL078C, strain dbp3, hits give low values
  normalized growth: 0.97
Locus YGL086W, strain mad1, hits give low values
  normalized growth: 0.882 (active)
Locus YGL167C, strain pmr1, hits give low values
  normalized growth: 0.939
Locus YGL173C, strain kem1, hits give low values
  normalized growth: 0.926
Locus YGL227W, strain vid30, hits give low values
  normalized growth: 0.957
Locus YGL240W, strain doc1, hits give low values
  normalized growth: 0.886
Locus YGL248W, strain PDE1, hits give low values
  normalized growth: 0.9
Locus YGL253W, strain hxk2, hits give low values
  normalized growth: 0.899 (active)
Locus YGR135W, strain pre9, hits give low values
  normalized growth: 0.915
Locus YGR252W, strain gcn5, hits give low values
  normalized growth: 0.713 (active)
Locus YHR013C, strain ard1, hits give low values
  normalized growth: 0.955
Locus YHR027C, strain rpn1, hits give low values
  normalized growth: 0.956
Locus YHR030C, strain SLT2, hits give low values
  normalized growth: 0.947
Locus YHR079C, strain IRE1 (second series), hits give low values
  normalized growth: 0.974
Locus YHR079C, strain IRE1, hits give low values
  normalized growth: 0.936
Locus YHR094C, strain hxt1, hits give low values
  normalized growth: 0.97
Locus YHR129C, strain ARP1, hits give low values
  normalized growth: 0.918 (active)
Locus YHR142W, strain chs7, hits give low values
  normalized growth: 0.878
Locus YHR200W, strain rpn10, hits give low values
  normalized growth: 0.895 (active)
Locus YIL066C, strain RNR3, hits give low values
  normalized growth: 0.85 (active)
Locus YIL073C, strain SPO22, hits give low values
  normalized growth: 0.975
Locus YIL125W, strain kgd1, hits give low values
  normalized growth: 0.948
Locus YIR030C, strain dcg1, hits give low values
  normalized growth: 0.97
Locus YJL092W, strain hpr5, hits give low values
  normalized growth: 0.927
Locus YJL095W, strain BCK1 (second series), hits give low values
  normalized growth: 0.948
Locus YJL095W, strain BCK1, hits give low values
  normalized growth: 0.858 and 0.946
Locus YJL115W, strain asf1, hits give low values
  normalized growth: 0.949
Locus YJL129C, strain trk1, hits give low values
  normalized growth: 0.904
Locus YJL134W, strain LCB3, hits give low values
  normalized growth: 0.963
Locus YJL154C, strain vps35, hits give low values
  normalized growth: 0.966
Locus YJL164C, strain tpk1, hits give low values
  normalized growth: 0.974
Locus YJL166W, strain qcr8, hits give low values
  normalized growth: 0.94
Locus YJL168C, strain set2, hits give low values
  normalized growth: 0.977
Locus YJL187C, strain SWE1 (second series), hits give low values
  normalized growth: 0.889
Locus YJL187C, strain SWE1, hits give low values
  normalized growth: 0.951
Locus YJR066W, strain TOR1, hits give low values
  normalized growth: 0.92
Locus YKL009W, strain mrt4, hits give low values
  normalized growth: 0.916
Locus YKL068W, hits give low values
  normalized growth: 0.97
Locus YKL085W, strain MDH1 (second series), hits give low values
  normalized growth: 0.959
Locus YKL085W, strain MDH1, hits give low values
  normalized growth: 0.959
Locus YKL160W, strain elf1, hits give low values
  normalized growth: 0.981
Locus YKL190W, strain CNB1, hits give low values
  normalized growth: 0.953
Locus YKR001C, strain vps1, hits give low values
  normalized growth: 0.662 (active)
Locus YKR026C, strain gcn3, hits give low values
  normalized growth: 0.927
Locus YKR091W, strain srl3, hits give low values
  normalized growth: 0.96
Locus YLL001W, strain dnm1, hits give low values
  normalized growth: 0.964
Locus YLL026W, hits give low values
  normalized growth: 0.941
Locus YLL041C, strain sdh2, hits give low values
  normalized growth: 0.934
Locus YLR027C, strain aat2, hits give low values
  normalized growth: 0.939
Locus YLR039C, strain RIC1, hits give low values
  normalized growth: 0.647 (active)
Locus YLR058C, strain SHM2, hits give low values
  normalized growth: 0.905
Locus YLR102C, strain apc9, hits give low values
  normalized growth: 0.974
Locus YLR113W, strain HOG1, hits give low values
  normalized growth: 0.977
Locus YLR221C, strain rsa3, hits give low values
  normalized growth: 0.916
Locus YLR258W, strain gsy2, hits give low values
  normalized growth: 0.951
Locus YLR262C, strain YPT6 (second series), hits give low values
  normalized growth: 0.956
Locus YLR268W, strain sec22, hits give low values
  normalized growth: 0.9
Locus YLR320W, strain mms22, hits give low values
  normalized growth: 0.848 (active)
Locus YLR330W, strain CHS5, hits give low values
  normalized growth: 0.839 (active)
Locus YLR342W, strain FKS1, hits give low values
  normalized growth: 0.946
Locus YLR357W, strain rsc2, hits give low values
  normalized growth: 0.952
Locus YLR370C, strain arc18, hits give low values
  normalized growth: 0.925
Locus YLR371W, strain rom2, hits give low values
  normalized growth: 0.934
Locus YLR384C, strain iki3, hits give low values
  normalized growth: 0.966
Locus YLR418C, strain cdc73, hits give low values
  normalized growth: 0.753 (active)
Locus YML016C, strain PPZ1, hits give low values
  normalized growth: 0.948
Locus YML032C, strain rad52, hits give low values
  normalized growth: 0.895 (active)
Locus YML120C, strain ndi1, hits give low values
  normalized growth: 0.953
Locus YML124C, strain tub3, hits give low values
  normalized growth: 0.949
Locus YMR058W, strain fet3, hits give low values
  normalized growth: 0.934
Locus YMR078C, strain ctf18, hits give low values
  normalized growth: 0.963
Locus YMR125W, strain sto1, hits give low values
  normalized growth: 0.956
Locus YMR129W, hits give low values
  normalized growth: 0.961
Locus YMR205C, strain PFK2, hits give low values
  normalized growth: 0.934
Locus YMR223W, strain ubp8, hits give low values
  normalized growth: 0.894 (active)
Locus YMR231W, strain pep5, hits give low values
  normalized growth: 0.929
Locus YMR307W, strain GAS1, hits give low values
  normalized growth: 0.596 (active)
Locus YNL067W, strain RPL9B, hits give low values
  normalized growth: 0.912
Locus YNL071W, strain lat1, hits give low values
  normalized growth: 0.898 (active)
Locus YNL128W, strain TEP1, hits give low values
  normalized growth: 0.929
Locus YNL183C, strain NPR1, hits give low values
  normalized growth: 0.923
Locus YNL209W, strain ssb2, hits give low values
  normalized growth: 0.971
Locus YNL233W, strain BNI4, hits give low values
  normalized growth: 0.792 (active)
Locus YNL248C, strain rpa49, hits give low values
  normalized growth: 0.98
Locus YNL250W, strain rad50, hits give low values
  normalized growth: 1
Locus YNL271C, strain bni1, hits give low values
  normalized growth: 0.97
Locus YNL298W, strain CLA4, hits give low values
  normalized growth: 0.955
Locus YNL307C, strain MCK1, hits give low values
  normalized growth: 0.786 (active)
Locus YNL322C, strain KRE1 (second series), hits give low values
  normalized growth: 0.928
Locus YNR049C, strain mso1, hits give low values
  normalized growth: 0.942
Locus YNR052C, strain pop2, hits give low values
  normalized growth: 0.997
Locus YOL012C, strain htz1
  normalized growth: 0.93
Locus YOL147C, strain pex11, hits give low values
  normalized growth: 0.885 (active)
Locus YOR001W, strain rrp6, hits give low values
  normalized growth: 0.906
Locus YOR061W, strain CKA2, hits give low values
  normalized growth: 0.959
Locus YOR069W, strain VPS5, hits give low values
  normalized growth: 0.951
Locus YOR070C, strain gyp1, hits give low values
  normalized growth: 0.947
Locus YOR080W, strain dia2, hits give low values
  normalized growth: 0.947
Locus YOR083W, strain WHI5, hits give low values
  normalized growth: 0.977
Locus YOR106W, strain vam3, hits give low values
  normalized growth: 0.94
Locus YOR136W, strain idh2, hits give low values
  normalized growth: 0.957
Locus YOR144C, strain elg1, hits give low values
  normalized growth: 0.945
Locus YOR184W, strain ser1, hits give low values
  normalized growth: 0.72 (active)
Locus YOR231W, strain MKK1, hits give low values
  normalized growth: 0.924
Locus YOR265W, strain rbl2, hits give low values
  normalized growth: 0.949
Locus YOR270C, strain vph1, hits give low values
  normalized growth: 0.799
Locus YOR290C, strain snf2, hits give low values
  normalized growth: 0.917
Locus YOR316C, strain cot1, hits give low values
  normalized growth: 0.973
Locus YPL051W, strain arl3, hits give low values
  normalized growth: 0.895 (active)
Locus YPL078C, strain atp4, hits give low values
  normalized growth: 0.962
Locus YPL106C, strain sse1, hits give low values
  normalized growth: 0.908
Locus YPL240C, strain hsp82, hits give low values
  normalized growth: 0.937
Locus YPL241C, strain CIN2, hits give low values
  normalized growth: 0.963
Locus YPL256C, strain CLN2, hits give low values
  normalized growth: 0.906
Locus YPR119W, strain clb2, hits give low values
  normalized growth: 0.971
Locus YPR141C, strain kar3, hits give low values
  normalized growth: 0.974
Locus YPR163C, strain tif3, hits give low values
  normalized growth: 0.849 (active)
Locus YPR167C, strain met16, hits give low values
  normalized growth: 0.942
Strain wtn01, hits give low values
  normalized growth: 0.877 (active)
